Source: PubChem BioAssay (NCATS)
Results filed as inconclusive are left out. A number with no mark means an inactive call. The source made the active and inactive calls. Calls follow the shape of the dose curve; as a rule, active = well fitted inhibition curve with a large enough effect; inconclusive = small, poorly fitted or top-dose-only effect; inactive = flat fitted curve, though single readings scatter.

assay: qHTS for differential inhibitors of proliferation of Plasmodium falciparum line Dd2 (AID 1882); conditions: Potency: Plasmodium falciparum Dd2 proliferation inhibition; series mostly up to 28.7 µM; activity change, negative = inhibition: at the top concentration; also: nearly all actives have a fitted effect of over 65% in size
Text: NIH Molecular Libraries Probe Production Network [MLPCN]
NIH National Institute of Allergy and Infectious Diseases [NIAID]
NIH Chemical Genomics Center [NCGC]
Assay Provider: Xinzhuan Su, NIAID
Plasmodium falciparum is a virulent malarial parasite that kills 1-2 million people worldwide each year. Transmitted by mosquitoes, the sporozoite form of the parasite enters the blood stream to infect hepatocytes, where they become merozoites that infect red blood cells (erythrocytes). Within erythrocytes, merozoites begin a […] cycle of growth and division, after which the parasite is released to infect new red blood cells. Gametocytes, which form within erythrocytes as well, circulate in the bloodstream and are ingested by the mosquito, thereby completing the life cycle. To profile malarial isolates for differential chemical responses and to identify inhibitors of malarial growth, an assay that measures P. falciparum growth and replication within erythrocytes was employed. This assay uses a DNA binding fluorescent dye (SYBR Green) to detect parasite DNA following cell lysis. Because mature erythrocytes lack DNA, only Plasmodium-derived DNA is detected. The P. falciparum line Dd2, derived from a malarial isolate from […], was used.
NCGC Assay Protocol Summary:
The SYBR Green viability assay was adapted from a method described previously (Plouffe et al., 2008). For screening 3 ul culture medium was dispensed into 1536 well black clear bottom plates (Aurora Biotechnologies) using a Multidrop Combi (Thermo Fisher Scientific Inc.), 23 nL compounds in DMSO were added by a pin tool (Kalypsys), and 5 ul of erythrocytes infected with P. falciparum line Dd2 (0.3% parasitemia, 2.5% hematocrit final concentration) were added. The plates were incubated at 37 C in a humidified incubator in 5% CO2 for 72 h, and 2 ul lysis buffer (20 mM Tris HCl, 10 mM EDTA, […]% saponin, 1.6% triton X, 10X SYBR Green I supplied as 10,000X […] by Invitrogen) was added to each well. The plates were mixed for 25 sec with gentle shaking and incubated overnight at room temperature in the dark. The following morning, fluorescence intensity at 485(14) nm excitation and 535(25) nm emission wavelengths was measured on an EnVision (Perkin Elmer) plate reader. Plate reads were normalized relative to the control inhibitor (0.29 uM artemisinin) and vehicle (DMSO) wells present on each plate and then corrected by an algorithm using vehicle-only control plates at the beginning and end of the compound plate stack.
Plouffe D, Brinker A, McNamara C, Henson K, Kato N, Kuhen K, Nagle A, Adrian F, Matzen JT, Anderson P, Nam TG, Gray NS, Chatterjee A, Janes J, Yan SF, Trager R, Caldwell JS, Schultz PG, Zhou Y, Winzeler EA. […] Proc Natl Acad Sci U S A. 2008, 105(26), pp 9059-64.
Potency is read from the fitted curve at half-maximal effect.

SMILES | activity change, negative = inhibition | Potency
O=C(O)C1=CCCN(CCON=C(c2ccccc2)c2ccccc2)C1 | -11.9% | 
Cn1c(=O)c2[nH]c(-c3ccc(S(=O)(=O)O)cc3)nc2n(C)c1=O | 4.1% | 
C[C@@H](NCCc1ccc(O)cc1)[C@@H](O)c1ccc(O)cc1 | 2.29% | 
C[N+](C)(C)CC=O | 6.99% | 
CCCCCCCCCC(=O)NC(CN1CCOCC1)[C@H](O)c1ccccc1 (stereo not given in full) |  | 2.24 µM (active)
CCN(c1nc(N)c(C(=O)N=C(N)N)nc1Cl)C(C)C | -22.9% | 
O=c1onc2cnc3ccccc3n12 | -3.96% | 
O=C1C2C=CC=CC2=NC(=S)N1CCN1CCC(=C(c2ccc(F)cc2)c2ccc(F)cc2)CC1 (stereo not given) | -14.4% | 
O=c1ccn([C@@H]2O[C@H](COP(=O)(O)OP(=O)(O)O)[C@@H](O)[C@H]2O)c(=O)[nH]1 | 1.7% | 
O=[N+]([O-])c1cccc2cn[nH]c12 | -14.6% | 
CCCN(CCc1ccccc1)C1CCc2c(O)cccc2C1 (stereo not given) |  | 2 µM (active)
CNc1cc(NS(=O)(=O)c2ccc(N)cc2)nc(NC)n1 | -3.48% | 
NC1C=CC=C(C(=O)O)C1 (stereo not given) | -11.9% | 
COc1ccc2c(c1)CCC1C2CC[C@@]2(C)C1CC[C@@H]2NCCCCCCN1C(=O)C=CC1=O (stereo not given in full) | 3.61% | 
c1ccc(C2CN3CCSC3=N2)cc1 (stereo not given) | -8.58% | 
CN1CCN(c2nc3cc(C(F)(F)F)ccc3n3cccc23)CC1 |  | 8.91 µM (active)
CCCCC[C@H](CC(=O)NO)C(=O)N[C@H](C(=O)N1CCC[C@H]1CO)C(C)C |  | 3.55 µM (active)
CC(C)(CO)Cc1cc(C(C)(C)C)c(O)c(C(C)(C)C)c1 | -17.9% | 
COc1ccc(-c2ccc(N)[n+](CCCC(=O)O)n2)cc1 | 6.06% | 
N=C(N)c1ccc(N)cc1 | -3.58% | 

SMILES | activity change, negative = inhibition | Potency
N=C(N)SCCN | 6.43% | 
N=S(=O)(O)Cc1noc2ccccc12 | 0.831% | 
CN1C2CCC1CC(OC(c1ccccc1)c1ccccc1)C2 (stereo not given) |  | 4.47 µM (active)
Nc1nc2[nH]c(=O)cnc2c(=O)[nH]1 | 4.71% | 
CC1CCN=C(N)S1 (stereo not given) | -29.1% | 
CCC1(O)CC2CN(CCc3c([nH]c4ccccc34)[C@@](C(=O)OC)(c3cc4c(cc3OC)N(C)C3[C@]45CCN4CC=C[C@@](CC)([C@@H](OC(C)=O)[C@]3(O)C(=O)OC)[C@H]45)C2)C1 (stereo not given in full) |  | 0.398 µM (active)
COc1cc2c(CCNC(C)=O)c[nH]c2cc1O | -4.87% | 
CC1=C(C(=O)O)N2C(=O)[C@@H](NC(=O)C(N)C3=CCC=CC3)[C@H]2SC1 (stereo not given in full) | 1.13% | 
CC#CCOC(=O)c1c(C)nc2sc3c(c2c1N)CCC(O)C3 (stereo not given) | -6.09% | 
N[C@H](C(=O)O)[C@H]1C[C@@H]1C(=O)O | 7.61% | 
NCC(O)C1CCCCCCC1 (stereo not given) |  | 8.91 µM (active)
C=CCn1c(=O)c2c(nc(-c3ccc(S(=O)(=O)O)cc3)n2C)n(C)c1=O | -0.36% | 
CCN1C(=O)C=CC1=O | 4.11% | 
CC(C)(C)NCC(O)COc1cccc2[nH]c(=O)[nH]c12 (stereo not given) | -8.45% | 
Nc1ncnc2c1ncn2C1CCCC1 | 2.07% | 
O=C(O)[C@H]1NCCC[C@H]1C(=O)O | 0.838% | 
COc1cc(CC(=O)O)ccc1O | 5.48% | 
CC[N+](CC)(CC)CC(=O)Nc1c(C)cccc1C | 1.64% | 
c1ccc2nc(C3=NCCN3)ccc2c1 | -13.8% | 
O=C(N[C@@H](Cc1ccccc1)C(=O)CCl)OCc1ccccc1 |  | 11.2 µM (active)
